Results on 16 compounds are retold here after PubChem BioAssay AID651899 (Broad Institute, 2012).

SMILES strings stand for the structures. Potency and affinity values are given separately. Unmarked numbers belong to inactive results. A call without a number means that no potency is given here. Calls of active or inactive are those of the source. The rule behind the calls is not given here.

The test in a line: HEK293 cell viability loss – plate reader, cherry-pick, cytotoxicity control, dose response (AID 651899).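 Note: cells exposed to compound for 48 hours.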 To be noted: series mostly up to 26 µM.
Turning to `CCC(=O)N1CC[C@@H]2[C@H]1c1cc(-c3cccc(F)c3)ccc1N(C)[C@H]2CO`, the compound was classed as inactive.
Still for that read-out and setting: next, `Cc1ccc(NCc2nnc(SCC(=O)N3CCc4ccccc43)n2C)cc1`: “inactive”.
Same read-out and setting: next, `CC(C)(C)[S@](=O)N1Cc2cc(C(=O)NCc3ccccc3F)nc(-c3cccc(-c4cccnc4)c3)c2[C@@H]1CCO`: “inactive”; `CC(=O)c1ccc(N2CCN(C(=O)c3ccc4nc[nH]c4c3)CC2)cc1`: “inactive”.
Regarding `CCOc1ccc(CCNC(=O)c2cnc(C)cn2)cc1OCC`, the call was inactive.
Take `COc1ccc(-c2nc3ccc(Cl)cn3c2Cc2ccccc2)cc1OC`: the call was inactive.
For the compound `C[C@@H]1CN([C@@H](C)CO)C(=O)Cc2cc(NC(=O)Cn3cnnn3)ccc2O[C@H]1CN(C)Cc1ccc2c(c1)OCO2`, the result was inactive.
On to `O=C(COc1ccc2ccc(=O)oc2c1)N1CCN(c2ccc(F)cc2)CC1`, for which the compound was classed as inactive.
For `CCN(CC)c1ccc2cc(C(=O)c3cccs3)c(=O)oc2c1`, the compound was called inactive.
As to `CSc1ccc(S(=O)(=O)N2CCC(C(=O)Nc3cccnc3)CC2)cc1`, the compound was classed as inactive.
On to `Cc1cc(/C=C(/C#N)C(=O)Nc2ccccc2)c(C)n1-c1cccnc1`, for which the compound was classed as inactive.
As for `O=C(Nc1ncc2c(n1)CC(c1ccco1)CC2=O)c1ccco1` (stereo unspecified), the activity change, negative = cytotoxicity is 20% [at 6 µM].
For the compound `O=C(NCc1ccco1)c1ccc(-c2ccc3nccn3c2)cc1`, the compound was called inactive.
In the case of `CC(=O)c1ccc(C(=O)NC2CCCN(Cc3ccccc3F)C2)s1` (stereo unspecified), the compound was called inactive.
`Cn1nnc2cc(C(=O)Nc3cccnc3)ccc21`: the call was inactive.
As for `Cc1ccc(-c2nnc(N3CCN(C(=O)CSc4ncn[nH]4)CC3)c3ccccc23)cc1`, the compound was called inactive.
